{"source": "paper PMC5540273", "about": "(PLoS ONE, 2017);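 further: KINOMEscan kinase panel screen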", "settings_in_all_cases": "concentration: 1 μM, replicates: in singlicate; n = 1", "key": {"PDGFRB": {"system": "PDGFRB"}, "PDPK1": {"system": "PDPK1"}, "PFTAIRE2": {"system": "PFTAIRE2"}, "PFTK1": {"system": "T1, PFTK1", "T1 construct": "gene CDK14"}, "PHKG1": {"system": "PHKG1"}, "PHKG2": {"system": "PHKG2"}, "PIK3C2B": {"system": "PIK3C2B"}, "PIK3C2G": {"system": "PIK3C2G"}, "PIK3CA": {"system": "PIK3CA"}, "PIK3CB": {"system": "PIK3CB"}, "PIK3CD": {"system": "PIK3CD"}, "PIK3CG": {"system": "PIK3CG"}, "PIK4CB": {"system": "T2, PIK4CB", "T2 construct": "gene PI4KB"}, "PIKFYVE": {"system": "PIKFYVE"}, "PIM1": {"system": "PIM1"}, "PIM2": {"system": "PIM2"}, "PIM3": {"system": "PIM3"}, "PIP5K1A": {"system": "PIP5K1A"}, "PIP5K1C": {"system": "PIP5K1C"}, "PIP5K2B": {"system": "PIP5K2B"}}, "data": [{"smiles": "O=c1cc(N2CCOCC2)nc2n(Cc3cccc(Cl)c3)ccn12", "note": "[GSK2296823]", "values": [{"measurement": "%Inh", "setting": "PDGFRB", "result": 15, "unit": "%"}, {"measurement": "%Inh", "setting": "PDPK1", "result": 0, "unit": "%"}, {"measurement": "%Inh", "setting": "PFTAIRE2", "result": 14, "unit": "%"}, {"measurement": "%Inh", "setting": "PFTK1", "result": 18, "unit": "%"}, {"measurement": "%Inh", "setting": "PHKG1", "result": 0, "unit": "%"}, {"measurement": "%Inh", "setting": "PHKG2", "result": 0, "unit": "%"}, {"measurement": "%Inh", "setting": "PIK3C2B", "result": 6, "unit": "%"}, {"measurement": "%Inh", "setting": "PIK3C2G", "result": 0, "unit": "%"}, {"measurement": "%Inh", "setting": "PIK3CA", "result": 0, "unit": "%"}, {"measurement": "%Inh", "setting": "PIK3CB", "result": 98.5, "unit": "%"}, {"measurement": "%Inh", "setting": "PIK3CD", "result": 68, "unit": "%"}, {"measurement": "%Inh", "setting": "PIK3CG", "result": 0, "unit": "%"}, {"measurement": "%Inh", "setting": "PIK4CB", "result": 2, "unit": "%"}, {"measurement": "%Inh", "setting": "PIKFYVE", "result": 0, "unit": "%"}, {"measurement": "%Inh", "setting": "PIM1", "result": 0, "unit": "%"}, {"measurement": "%Inh", "setting": "PIM2", "result": 0, "unit": "%"}, {"measurement": "%Inh", "setting": "PIM3", "result": 0, "unit": "%"}, {"measurement": "%Inh", "setting": "PIP5K1A", "result": 0, "unit": "%"}, {"measurement": "%Inh", "setting": "PIP5K1C", "result": 8, "unit": "%"}, {"measurement": "%Inh", "setting": "PIP5K2B", "result": 11, "unit": "%"}]}, {"smiles": "CCC(CC)(CC)n1cnc2c(N)ncnc21", "note": "[SKF-97620]", "values": [{"measurement": "%Inh", "setting": "PDGFRB", "result": 0, "unit": "%"}, {"measurement": "%Inh", "setting": "PDPK1", "result": 0, "unit": "%"}, {"measurement": "%Inh", "setting": "PFTAIRE2", "result": 0, "unit": "%"}, {"measurement": "%Inh", "setting": "PFTK1", "result": 0, "unit": "%"}, {"measurement": "%Inh", "setting": "PHKG1", "result": 0, "unit": "%"}, {"measurement": "%Inh", "setting": "PHKG2", "result": 0, "unit": "%"}, {"measurement": "%Inh", "setting": "PIK3C2B", "result": 0, "unit": "%"}, {"measurement": "%Inh", "setting": "PIK3C2G", "result": 9, "unit": "%"}, {"measurement": "%Inh", "setting": "PIK3CA", "result": 6, "unit": "%"}, {"measurement": "%Inh", "setting": "PIK3CB", "result": 27, "unit": "%"}, {"measurement": "%Inh", "setting": "PIK3CD", "result": 22, "unit": "%"}, {"measurement": "%Inh", "setting": "PIK3CG", "result": 5, "unit": "%"}, {"measurement": "%Inh", "setting": "PIK4CB", "result": 40, "unit": "%"}, {"measurement": "%Inh", "setting": "PIKFYVE", "result": 33, "unit": "%"}, {"measurement": "%Inh", "setting": "PIM1", "result": 0, "unit": "%"}, {"measurement": "%Inh", "setting": "PIM2", "result": 6, "unit": "%"}, {"measurement": "%Inh", "setting": "PIM3", "result": 5, "unit": "%"}, {"measurement": "%Inh", "setting": "PIP5K1A", "result": 30, "unit": "%"}, {"measurement": "%Inh", "setting": "PIP5K1C", "result": 9, "unit": "%"}, {"measurement": "%Inh", "setting": "PIP5K2B", "result": 0, "unit": "%"}]}, {"smiles": "c1ccc(-c2ccc3c(-c4ccnc(Nc5ccc6c(c5)OCCO6)n4)cnn3n2)cc1", "note": "[GW818941]", "values": [{"measurement": "%Inh", "setting": "PDGFRB", "result": 4, "unit": "%"}, {"measurement": "%Inh", "setting": "PDPK1", "result": 17, "unit": "%"}, {"measurement": "%Inh", "setting": "PFTAIRE2", "result": 5, "unit": "%"}, {"measurement": "%Inh", "setting": "PFTK1", "result": 19, "unit": "%"}, {"measurement": "%Inh", "setting": "PHKG1", "result": 0, "unit": "%"}, {"measurement": "%Inh", "setting": "PHKG2", "result": 0, "unit": "%"}, {"measurement": "%Inh", "setting": "PIK3C2B", "result": 0, "unit": "%"}, {"measurement": "%Inh", "setting": "PIK3C2G", "result": 11, "unit": "%"}, {"measurement": "%Inh", "setting": "PIK3CA", "result": 0, "unit": "%"}, {"measurement": "%Inh", "setting": "PIK3CB", "result": 0, "unit": "%"}, {"measurement": "%Inh", "setting": "PIK3CD", "result": 0, "unit": "%"}, {"measurement": "%Inh", "setting": "PIK3CG", "result": 0, "unit": "%"}, {"measurement": "%Inh", "setting": "PIK4CB", "result": 0, "unit": "%"}, {"measurement": "%Inh", "setting": "PIKFYVE", "result": 0, "unit": "%"}, {"measurement": "%Inh", "setting": "PIM1", "result": 9, "unit": "%"}, {"measurement": "%Inh", "setting": "PIM2", "result": 0, "unit": "%"}, {"measurement": "%Inh", "setting": "PIM3", "result": 17, "unit": "%"}, {"measurement": "%Inh", "setting": "PIP5K1A", "result": 0, "unit": "%"}, {"measurement": "%Inh", "setting": "PIP5K1C", "result": 0, "unit": "%"}, {"measurement": "%Inh", "setting": "PIP5K2B", "result": 1, "unit": "%"}]}, {"smiles": "COc1ccc(Nc2nccc(N3CCC(NC(=O)Nc4ccc5c(c4)OCO5)C3)n2)cc1", "note": "(stereo not shown) [GSK1379745]", "values": [{"measurement": "%Inh", "setting": "PDGFRB", "result": 24, "unit": "%"}, {"measurement": "%Inh", "setting": "PDPK1", "result": 27, "unit": "%"}, {"measurement": "%Inh", "setting": "PFTAIRE2", "result": 11, "unit": "%"}, {"measurement": "%Inh", "setting": "PFTK1", "result": 7, "unit": "%"}, {"measurement": "%Inh", "setting": "PHKG1", "result": 0, "unit": "%"}, {"measurement": "%Inh", "setting": "PHKG2", "result": 9, "unit": "%"}, {"measurement": "%Inh", "setting": "PIK3C2B", "result": 9, "unit": "%"}, {"measurement": "%Inh", "setting": "PIK3C2G", "result": 0, "unit": "%"}, {"measurement": "%Inh", "setting": "PIK3CA", "result": 0, "unit": "%"}, {"measurement": "%Inh", "setting": "PIK3CB", "result": 0, "unit": "%"}, {"measurement": "%Inh", "setting": "PIK3CD", "result": 5, "unit": "%"}, {"measurement": "%Inh", "setting": "PIK3CG", "result": 0, "unit": "%"}, {"measurement": "%Inh", "setting": "PIK4CB", "result": 14, "unit": "%"}, {"measurement": "%Inh", "setting": "PIKFYVE", "result": 14, "unit": "%"}, {"measurement": "%Inh", "setting": "PIM1", "result": 9, "unit": "%"}, {"measurement": "%Inh", "setting": "PIM2", "result": 0, "unit": "%"}, {"measurement": "%Inh", "setting": "PIM3", "result": 0, "unit": "%"}, {"measurement": "%Inh", "setting": "PIP5K1A", "result": 11, "unit": "%"}, {"measurement": "%Inh", "setting": "PIP5K1C", "result": 51, "unit": "%"}, {"measurement": "%Inh", "setting": "PIP5K2B", "result": 40, "unit": "%"}]}, {"smiles": "CS(=O)(=O)CCNCc1ccc(-c2ccc3ncnc(Nc4ccc(OCc5ccccc5)c(Cl)c4)c3c2)o1.Cl", "note": "[GW574783]", "values": [{"measurement": "%Inh", "setting": "PDGFRB", "result": 14, "unit": "%"}, {"measurement": "%Inh", "setting": "PDPK1", "result": 17, "unit": "%"}, {"measurement": "%Inh", "setting": "PFTAIRE2", "result": 0, "unit": "%"}, {"measurement": "%Inh", "setting": "PFTK1", "result": 0, "unit": "%"}, {"measurement": "%Inh", "setting": "PHKG1", "result": 13, "unit": "%"}, {"measurement": "%Inh", "setting": "PHKG2", "result": 0, "unit": "%"}, {"measurement": "%Inh", "setting": "PIK3C2B", "result": 38, "unit": "%"}, {"measurement": "%Inh", "setting": "PIK3C2G", "result": 0, "unit": "%"}, {"measurement": "%Inh", "setting": "PIK3CA", "result": 0, "unit": "%"}, {"measurement": "%Inh", "setting": "PIK3CB", "result": 0, "unit": "%"}, {"measurement": "%Inh", "setting": "PIK3CD", "result": 0, "unit": "%"}, {"measurement": "%Inh", "setting": "PIK3CG", "result": 0, "unit": "%"}, {"measurement": "%Inh", "setting": "PIK4CB", "result": 8, "unit": "%"}, {"measurement": "%Inh", "setting": "PIKFYVE", "result": 23, "unit": "%"}, {"measurement": "%Inh", "setting": "PIM1", "result": 0, "unit": "%"}, {"measurement": "%Inh", "setting": "PIM2", "result": 5, "unit": "%"}, {"measurement": "%Inh", "setting": "PIM3", "result": 0, "unit": "%"}, {"measurement": "%Inh", "setting": "PIP5K1A", "result": 32, "unit": "%"}, {"measurement": "%Inh", "setting": "PIP5K1C", "result": 62, "unit": "%"}, {"measurement": "%Inh", "setting": "PIP5K2B", "result": 0, "unit": "%"}]}]}
